In the library only some 1.2% were active in any assay of this set; here they are far more common.
RXFP1 ag: agonists of human relaxin receptor RXFP1. Q9HBX9. HEK293T-RXFP1 cAMP TR-FRET, 30 min; response scale: percent of porcine relaxin response, buffer zero. Potency, µM (top dose mostly 57.5 µM), usual class: activators. hit rate 0.3% among 370,000; also: nearly all actives have a fitted effect of over 60% in size
Target sequence (Q9HBX9 whole entry, looked up): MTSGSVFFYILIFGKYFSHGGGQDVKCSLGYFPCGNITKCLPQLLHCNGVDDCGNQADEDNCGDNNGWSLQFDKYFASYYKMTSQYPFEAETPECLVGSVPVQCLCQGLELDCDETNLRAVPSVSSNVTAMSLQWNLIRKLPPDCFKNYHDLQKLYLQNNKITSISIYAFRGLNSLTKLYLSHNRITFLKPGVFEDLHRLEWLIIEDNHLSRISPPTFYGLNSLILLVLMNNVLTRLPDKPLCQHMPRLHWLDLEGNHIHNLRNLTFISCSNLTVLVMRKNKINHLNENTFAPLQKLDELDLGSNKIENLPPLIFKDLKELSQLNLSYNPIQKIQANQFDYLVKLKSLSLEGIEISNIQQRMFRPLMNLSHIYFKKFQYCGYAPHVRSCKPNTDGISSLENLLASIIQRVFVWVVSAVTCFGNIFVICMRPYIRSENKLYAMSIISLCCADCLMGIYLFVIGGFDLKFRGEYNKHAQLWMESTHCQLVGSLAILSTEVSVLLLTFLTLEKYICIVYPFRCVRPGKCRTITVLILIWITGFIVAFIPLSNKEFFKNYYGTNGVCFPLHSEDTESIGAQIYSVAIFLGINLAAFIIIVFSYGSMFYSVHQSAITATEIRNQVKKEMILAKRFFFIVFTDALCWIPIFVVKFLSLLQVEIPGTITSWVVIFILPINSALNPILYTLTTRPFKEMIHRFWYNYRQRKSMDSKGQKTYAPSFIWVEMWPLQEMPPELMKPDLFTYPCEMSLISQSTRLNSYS
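HEK293 cells stably expressing RXFP1, treated 30 min at 37C with compounds plus PDE4 inhibitor Ro 20174; cAMP measured by HTRF TR-FRET. Normalized to buffer and 29 nM porcine relaxin; EC50 by Hill fit.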
Mm-Cpn inhibitor: inhibitors of Methanococcus maripaludis chaperonin TRiC (MmCpn); AID 504842; Potency, µM (series often up to 76.9 µM), actives largely listed as inhibitors; purified Mm-Cpn ATPase, ADP Transcreener TR-FRET; hit rate 0.031% among 330,000; also: nearly all actives have a fitted effect of over 80% in size
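Compound-treated chaperonin, 25 nM final, turns over 10 uM ATP at 37°C for 30 min following a 10 min preincubation; ADP generated competes with ADP-d2 for Eu-cryptate antibody, lowering FRET.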
RXFP1 antagonist: blocks the human relaxin receptor RXFP1; hit rate 0.59% among 350,000; activity change, negative = inhibition, % at 57.5 µM; HEK293-RXFP1, relaxin-stimulated cAMP HTRF, 30 min; active compounds read low; Q9HBX9;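 active = activity change of -60% or lower, but not beyond a set lower limit; inconclusive = change between -60% and -40%, or beyond the set limit; inactive = change above -40%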
gsp ag: agonists of gsp mutant (McCune-Albright syndrome); Potency, µM (top dose mostly 76.9 µM), most hits filed as activators; gsp mutant cells, cAMP HTRF, 30 min; hit rate 0.13% among 340,000; AID 624287; active = well fitted activation curve with a large enough effect; inconclusive = small, poorly fitted or top-dose-only effect, or another doubt; inactive = no such curve, though single readings can be large or run the other way; cell line not stated here;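 also: phosphodiesterase inhibitor Ro 20-1724 added with compounds to block cAMP breakdown; nearly all actives have a fitted effect of over 60% in size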
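Cells stably selected in G418 were plated at 2000/well, grown 16-24 hr, then given compounds in DMSO with the PDE inhibitor […] (300 uM solution added) for 30 min at 37C; cAMP was read by HTRF.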
CCT modulator: changes cytosolic chaperonin activity; purified chaperonin ATPase assay, HTRF ADP detection, 30 min; activity change, % (concentration not given with the values), hits read low; hit rate 0.3% among 360,000; AID 651819; in the data active = activity change below about -30%
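TRiC (40 or 20 nM final, by batch activity) in 30 mM Tris pH 7.4, 100 mM KCl, 5 mM MgCl2, 1 mM DTT was treated with compound at 76 uM single dose, then 10 uM ATP, 30 min at 37 °C. ADP was read by HTRF Transcreener.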
gsp antag: antagonists of gsp mutant (McCune-Albright syndrome). hit rate 0.4% among 340,000. Potency, µM (doses to about 76.9 µM), most hits filed as inhibitors. gsp-mutant cells, cAMP HTRF, 30 min; calls by dose curve; cell line not stated here;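 also: intracellular cAMP measured with PDE inhibitor Ro 20-1724 present during compound exposure; nearly all actives have a fitted effect of over 65% in size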
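Cells in G418 medium, seeded 16-24 h, 37C; buffer exchange to DPBS + 1 mM CaCl2, 0.5 mM MgCl2, 0.05% BSA; cpds in DMSO + […] (300 uM stock), 30 min 37C; HTRF cAMP detection.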
Hits are given with their value; [ ] = another dose, or the depositor's remark. Unless noted, calls follow the shape of the dose curve; as a rule, active = well fitted curve in the direction sought with a large enough effect; inconclusive = small, poorly fitted or top-dose-only effect, or another doubt; inactive = no such curve, though single readings can be large; an effect the other way counts as inactive or inconclusive.

Cc1ccc(/C=C2/C(=O)NC(=O)N(CCc3ccc(F)cc3)C2=O)o1 was read as RXFP1 ag inactive, Mm-Cpn inhibitor inactive, RXFP1 antagonist -73, gsp ag inactive, CCT modulator inactive and gsp antag inactive.
For COc1ccc(-[n+]2c(-c3ccccc3)cc(-c3ccccc3)cc2-c2ccccc2)cc1 the results were RXFP1 ag inactive, Mm-Cpn inhibitor inactive, CCT modulator inactive and gsp antag inactive.
`CC[N+](CC)(CC)CC` gave RXFP1 ag inactive, Mm-Cpn inhibitor inactive, RXFP1 antagonist inactive, CCT modulator inactive and gsp antag 35µM.
For O=c1[nH]c(=S)[nH]c(O)c1N=Nc1ccc(SC(F)F)cc1 the results were RXFP1 ag inactive, Mm-Cpn inhibitor inactive, RXFP1 antagonist -71, gsp ag inactive[15.4 µM], CCT modulator inactive and gsp antag inactive.
Screening Cc1cccc(OCCn2cccc2/C=C2/C(=O)NC(=O)N(Cc3ccco3)C2=O)c1 returned RXFP1 ag inactive, Mm-Cpn inhibitor inactive, RXFP1 antagonist -68, gsp ag inactive, CCT modulator inactive and gsp antag inconclusive.
`COc1ccc(N2C(=O)/C(=C/C=C/c3ccccc3[N+](=O)[O-])C(=O)NC2=S)cc1` gave RXFP1 ag inactive, Mm-Cpn inhibitor inactive, RXFP1 antagonist -77, gsp ag inactive[15.4 µM], CCT modulator inactive and gsp antag inactive.
For FC(F)(F)c1ccccc1CNCCc1c[nH]c2ccccc12 the results were RXFP1 ag inactive, Mm-Cpn inhibitor inactive, RXFP1 antagonist -101, gsp ag inactive, CCT modulator inactive and gsp antag inactive.
For O=c1[nH]c(=S)[nH]c(O)c1N=Nc1ccc(S(=O)(=O)N2CCc3ccccc32)cc1 the results were RXFP1 ag inactive, Mm-Cpn inhibitor inactive, RXFP1 antagonist -100, gsp ag inactive[15.4 µM], CCT modulator inactive and gsp antag inactive.
For CC(=NCCc1ccccc1)c1c(O)n(C)c(=O)n(C)c1=O the results were RXFP1 ag inactive, Mm-Cpn inhibitor inactive, RXFP1 antagonist inactive, gsp ag inactive[15.4 µM], CCT modulator inactive and gsp antag inactive.
For C1CN2CCC1CC2 the results were RXFP1 antagonist inactive.
Screening FC(F)(F)c1cccc(CC2CN(Cc3ccccc3)Cc3ccccc3N2c2cc(Cl)cc(Cl)c2)c1 (centres undefined) returned RXFP1 antagonist inactive, gsp ag inactive and CCT modulator inactive.
For CC(C)n1c(O)c(C2c3cc(Cl)ccc3Oc3[nH]c(=O)n(C(C)C)c(=O)c32)c(=O)[nH]c1=O (centres undefined) the results were RXFP1 ag inactive, Mm-Cpn inhibitor inactive, RXFP1 antagonist -84, gsp ag inactive[15.4 µM], CCT modulator inactive and gsp antag inactive.
CC(C)c1ccc(N=Nc2c(O)[nH]c(=O)[nH]c2=O)cc1 was read as RXFP1 ag inactive, Mm-Cpn inhibitor inactive, RXFP1 antagonist inactive, gsp ag inactive, CCT modulator inactive and gsp antag inactive.
For O=c1[nH]c(O)c(N=Nc2ccc([N+](=O)[O-])cc2)c(=O)[nH]1 the results were RXFP1 ag 14µM, Mm-Cpn inhibitor inactive, RXFP1 antagonist inactive, gsp ag inconclusive, CCT modulator inactive and gsp antag inactive.
`CC(Cc1ccccc1)N(C)Cc1ccco1` (centres undefined) gave RXFP1 antagonist inactive.
`C[C@]12CCC(=O)C=C1CC[C@@H]1[C@H]3CC[C@](C)(O)[C@@]3(C)CC[C@@H]12` gave RXFP1 antagonist inactive.
Screening CCOC(=O)C1(c2ccccc2)CCN(CCc2ccc(N)cc2)CC1 returned RXFP1 antagonist inactive.
For O=C1OCc2cc(N=Nc3c(O)[nH]c(=O)[nH]c3=O)ccc21 the results were RXFP1 ag 10µM, Mm-Cpn inhibitor inactive, RXFP1 antagonist inactive, gsp ag inconclusive, CCT modulator inactive and gsp antag inactive.
`O=C1NC(=O)N(Cc2ccccc2)C(=O)/C1=C/C=C/c1ccco1` gave RXFP1 ag inactive, Mm-Cpn inhibitor inactive, RXFP1 antagonist inconclusive, gsp ag inactive, CCT modulator inactive and gsp antag 50µM.
`CC[C@H](OC(C)=O)C(C[C@H](C)NC)(c1ccccc1)c1ccccc1` gave RXFP1 antagonist inactive.
For O=[N+]([O-])/C=C/c1c(Cl)cccc1Cl the results were RXFP1 antagonist -67, gsp ag inactive, CCT modulator inactive and gsp antag inactive.
CO/C=C(/C(=O)OC)c1ccccc1Oc1cc(Oc2ccccc2C#N)ncn1 was read as RXFP1 antagonist inactive.
CC(Cc1ccccc1)NCCCCl (centres undefined) was read as RXFP1 antagonist inactive.
Screening CCc1ccc(NC(=O)c2cnc3sc(N4CCCC4)nn3c2=O)cc1 returned RXFP1 ag inconclusive and RXFP1 antagonist inactive.
`COc1ccc(CN2C(=O)NC(=O)/C(=C\c3ccco3)C2=O)cc1` gave RXFP1 ag inactive, Mm-Cpn inhibitor inactive, RXFP1 antagonist inactive, gsp ag inactive, CCT modulator inactive and gsp antag inactive.
`CN(C)c1ccc(/C=C2/C(=O)NC(=O)N(Cc3ccco3)C2=O)cc1` gave RXFP1 ag inactive, Mm-Cpn inhibitor inactive, RXFP1 antagonist inactive, gsp ag inactive, CCT modulator inactive and gsp antag inactive.
For Oc1ccc(-[n+]2c(-c3ccccc3)cc(-c3ccccc3)cc2-c2ccccc2)cc1 the results were RXFP1 ag inactive, Mm-Cpn inhibitor inactive, CCT modulator inactive and gsp antag 50µM.
For CCC(COC(=O)c1cc(OC)c(OC)c(OC)c1)(c1ccccc1)N(C)C (centres undefined) the results were RXFP1 ag inactive, Mm-Cpn inhibitor inactive[15.4 µM], RXFP1 antagonist -62, CCT modulator inactive and gsp antag inactive.
`Cn1c(O)c(Cc2ccc(OCc3ccccc3)cc2)c(=O)n(C)c1=O` gave RXFP1 ag inactive, Mm-Cpn inhibitor inactive, RXFP1 antagonist inactive, gsp ag inactive, CCT modulator inactive and gsp antag 7.1µM.
`CC(=O)c1c(O)n(-c2cccc(Cl)c2)c(=O)[nH]c1=O` (tested in a mixture with another compound) gave RXFP1 ag inactive, Mm-Cpn inhibitor inactive, RXFP1 antagonist inactive, gsp ag inactive[15.4 µM], CCT modulator inactive and gsp antag inactive.
`CC[C@@]1(O)C(=O)OCc2c1cc1n(c2=O)Cc2cc3c(NC(=O)CN)cccc3nc2-1` gave RXFP1 ag 14µM, Mm-Cpn inhibitor inactive, RXFP1 antagonist inactive, gsp ag inactive[15.4 µM], CCT modulator inactive and gsp antag inactive.
Screening O=C1NC(=O)N(Cc2ccco2)C(=O)/C1=C/c1ccc(-c2cccc([N+](=O)[O-])c2)o1 returned RXFP1 ag inactive, Mm-Cpn inhibitor inactive, RXFP1 antagonist -67, gsp ag inactive, CCT modulator inactive and gsp antag inactive.
